Test results taken from PubChem BioAssay (NCATS).
Results filed as inconclusive are left out. Values without a mark were called inactive. Activity calls are given as the source filed them. Calls follow the shape of the dose curve; as a rule, active = well fitted curve in the direction sought with a large enough effect; inconclusive = small, poorly fitted or top-dose-only effect, or another doubt; inactive = no such curve, though single readings can be large; an effect the other way counts as inactive or inconclusive.

How the values were obtained:
[1] = Quantitative High-Throughput drug screen in 47 multiple myeloma cell lines against the NCATS MIPE library collection: OCIMY1_PLB cell viability assay (AID 1918979); details: OCI-MY1 myeloma viability, CellTiter-Glo ATP, 48 h; series mostly up to 45.8 µM; also: nearly all actives have a fitted effect of over 35% in size;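 as to viability: 100% = DMSO-only wells and 0% = cell-free media-only wells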
How it was run: (§1)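 Cells were exposed to library compounds for 48 hours, after which ATP was measured by CellTiter-Glo. Signal was taken as median relative luminescence units.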

[2] = Quantitative High-Throughput drug screen in 47 multiple myeloma cell lines against the NCATS MIPE library collection: LP1_DSMZ cell viability assay (AID 1918982); details: LP1 myeloma viability, CellTiter-Glo ATP luminescence, 48 h; series mostly up to 45.8 µM; also: nearly all actives have a fitted effect of over 35% in size
How it was run: as §1

[3] = Quantitative High-Throughput drug screen in 47 multiple myeloma cell lines against the NCATS MIPE library collection: KMS28PE_JCRB cell viability assay (AID 1918983); details: KMS28PE multiple myeloma viability, CellTiter-Glo ATP, 48 h; series mostly up to 45.8 µM; also: nearly all actives have a fitted effect of over 35% in size
How it was run: as §1

[4] = Quantitative High-Throughput drug screen in 47 multiple myeloma cell lines against the NCATS MIPE library collection: L363_DSMZ cell viability assay (AID 1918984); details: L363 myeloma viability, CellTiter-Glo ATP luminescence, 48 h; series mostly up to 45.8 µM; also: nearly all actives have a fitted effect of over 40% in size
How it was run: as §1

[5] = Quantitative High-Throughput drug screen in 47 multiple myeloma cell lines against the NCATS MIPE library collection: OCIMY5_PLB cell viability assay (AID 1918988); details: OCI-MY5 myeloma viability, ATP luminescence, 48 h; series mostly up to 45.8 µM; also: nearly all actives have a fitted effect of over 65% in size
How it was run: as §1

[6] = Quantitative High-Throughput drug screen in 47 multiple myeloma cell lines against the NCATS MIPE library collection: OPM1_PLB cell viability assay (AID 1918989); details: CellTiter-Glo, 48 h; series mostly up to 45.8 µM; also: nearly all actives have a fitted effect of over 40% in size
How it was run: as §1

[7] = Quantitative High-Throughput drug screen in 47 multiple myeloma cell lines against the NCATS MIPE library collection: XG1_PLB cell viability assay (AID 1919866); details: CellTiter-Glo ATP, 48 h; series mostly up to 45.8 µM; also: nearly all actives have a fitted effect of over 35% in size
How it was run: as §1

[8] = Quantitative High-Throughput drug screen in 47 multiple myeloma cell lines against the NCATS MIPE library collection: UTMC2_PLB cell viability assay (AID 1919868); details: CellTiter-Glo ATP luminescence, 48 h; viability (% of DMSO control): at 45.8 µM (top of the series); also: nearly all actives have a fitted effect of over 55% in size;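 as to viability (% of DMSO control): 100% = DMSO-only wells and 0% = media-only wells without cells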
How it was run: as §1

[9] = Quantitative High-Throughput drug screen in 47 multiple myeloma cell lines against the NCATS MIPE library collection: PE2_PLB cell viability assay (AID 1919869); details: PE2_PLB myeloma cells viability, ATP luminescence, 48 h; series mostly up to 45.8 µM; also: nearly all actives have a fitted effect of over 35% in size
How it was run: as §1

[10] = Quantitative High-Throughput drug screen in 47 multiple myeloma cell lines against the NCATS MIPE library collection: OCIMY7_PLB cell viability assay (AID 1918987); details: OCI-MY7 myeloma viability, CellTiter-Glo ATP, 48 h; viability (% of DMSO): at 45.8 µM (top of the series); also: nearly all actives have a fitted effect of over 65% in size
How it was run: as §1

[11] = Quantitative High-Throughput drug screen in 47 multiple myeloma cell lines against the NCATS MIPE library collection: SKMM1_PLB cell viability assay (AID 1919863); details: SKMM1 myeloma viability, CellTiter-Glo ATP, 48 h; viability: hits give low values; also: nearly all actives have a fitted effect of over 35% in size
How it was run: as §1

[12] = Quantitative High-Throughput drug screen in 47 multiple myeloma cell lines against the NCATS MIPE library collection: U266_ATCC cell viability assay (AID 1919864); details: U266 myeloma viability, CellTiter-Glo ATP luminescence, 48 h; series mostly up to 45.8 µM; also: nearly all actives have a fitted effect of over 35% in size;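 as to viability (% of DMSO control): 0% = media-only wells without cells and 100% = DMSO-only wells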
How it was run: as §1

[13] = Quantitative High-Throughput drug screen in 47 multiple myeloma cell lines against the NCATS MIPE library collection: RPMI8226_ATCC cell viability assay (AID 1919871); details: RPMI8226 myeloma viability, CellTiter-Glo ATP luminescence, 48 h; series mostly up to 45.8 µM; also: nearly all actives have a fitted effect of over 30% in size
How it was run: as §1

[14] = Quantitative High-Throughput drug screen in 47 multiple myeloma cell lines against the NCATS MIPE library collection: MM1S_ATCC cell viability assay (AID 1918980); details: MM1S myeloma viability, CellTiter-Glo ATP luminescence, 48 h; series mostly up to 45.8 µM; also: nearly all actives have a fitted effect of over 45% in size
How it was run: as §1

[15] = Quantitative High-Throughput drug screen in 47 multiple myeloma cell lines against the NCATS MIPE library collection: MM1R_ATCC cell viability assay (AID 1918981); details: MM1R multiple myeloma cells, CellTiter-Glo viability, 48 h; series mostly up to 45.8 µM; also: nearly all actives have a fitted effect of over 35% in size
How it was run: as §1

[16] = Quantitative High-Throughput drug screen in 47 multiple myeloma cell lines against the NCATS MIPE library collection: VP6_DJ cell viability assay (AID 1919867); details: ATP luminescence, 48 h; series mostly up to 45.8 µM; also: nearly all actives have a fitted effect of over 40% in size;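 as to viability (% of DMSO): 100% = DMSO-only wells and 0% = wells with media alone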
How it was run: as §1

[17] = Quantitative High-Throughput drug screen in 47 multiple myeloma cell lines against the NCATS MIPE library collection: XG6_PLB cell viability assay (AID 1919865); details: XG6 myeloma viability, CellTiter-Glo ATP luminescence, 48 h; series mostly up to 45.8 µM; also: nearly all actives have a fitted effect of over 40% in size
How it was run: as §1

[18] = Quantitative High-Throughput drug screen in 47 multiple myeloma cell lines against the NCATS MIPE library collection: PCM6_Riken cell viability assay (AID 1919870); details: CellTiter-Glo ATP, 48 h; series mostly up to 45.8 µM; also: nearly all actives have a fitted effect of over 30% in size
How it was run: as §1

[19] = Quantitative High-Throughput drug screen in 47 multiple myeloma cell lines against the NCATS MIPE library collection: KMS34_JCRB cell viability assay (AID 1918985); details: KMS34 myeloma viability, CellTiter-Glo ATP luminescence, 48 h; series mostly up to 45.8 µM; also: nearly all actives have a fitted effect of over 40% in size
How it was run: as §1

[20] = Quantitative High-Throughput drug screen in 47 multiple myeloma cell lines against the NCATS MIPE library collection: NCIH929_DSMZ cell viability assay (AID 1918978); details: NCI-H929 myeloma viability, CellTiter-Glo ATP, 48 h; series mostly up to 45.8 µM; also: nearly all actives have a fitted effect of over 35% in size
How it was run: as §1
Potency is read from the fitted curve at half-maximal effect.

NC(=O)c1cccc2[nH]c(-c3ccc([C@H]4CCCN4)cc3F)nc12
Potency [1]: inactive | Potency [2]: inactive | Potency [3]: inactive | Potency [4]: 14.8 µM (active) | Potency [5]: 20.9 µM (active) | Potency [6]: 14.8 µM (active) | Potency [7]: 8.33 µM (active) | Potency [8]: inactive | Potency [9]: 16.6 µM (active)

O=C(O)c1ccc(-c2c[nH]c3ncc(-c4ccccc4)cc23)cc1C1CCCC1
Potency [1]: inactive | Potency [10]: 8.33 µM (active) | viability [11]: 132% | Potency [12]: inactive | Potency [13]: inactive

COc1ccc(-c2nc(N3CCOCC3)c3sc(CN(C)c4ncc(C(=O)NO)cn4)cc3n2)cn1
Potency [1]: 0.0059 µM (active) | Potency [14]: inactive | Potency [15]: inactive | Potency [4]: 0.001 µM (active) | Potency [6]: inactive | Potency [16]: inactive | Potency [9]: 0.001 µM (active)

NC1=N[C@@]2(c3cc(NC(=O)c4ccc(F)cn4)ccc3F)COC[C@@H]2CS1
Potency [1]: inactive | Potency [3]: inactive | Potency [4]: 0.418 µM (active) | Potency [5]: 23.5 µM (active) | Potency [6]: 16.6 µM (active) | viability [11]: 111% | Potency [17]: 3.72 µM (active) | Potency [16]: 13.2 µM (active) | Potency [9]: 23.5 µM (active) | Potency [18]: 11.8 µM (active) | Potency [13]: inactive

CC1CCC(C(=O)N(c2cc(C#CC(C)(C)C)sc2C(=O)O)C2CCC(O)CC2)CC1 (stereo unspecified)
Potency [1]: inactive | Potency [14]: inactive | Potency [4]: inactive | Potency [10]: 23.5 µM (active) | Potency [12]: inactive | Potency [16]: 26.4 µM (active) | Potency [18]: 20.9 µM (active)

CC1(C)Cc2c(sc(NC(=S)NC(=O)c3ccccc3)c2C(=O)O)CO1
Potency [1]: inactive | Potency [14]: 18.7 µM (active) | Potency [15]: inactive | Potency [3]: inactive | Potency [19]: inactive | Potency [17]: 14.8 µM (active) | Potency [7]: inactive | Potency [8]: 20.9 µM (active) | Potency [18]: inactive

CC(C)n1cnc2c(NCCCCCCNC(=O)OC(C)(C)C)nc(NCCO)nc21
Potency [14]: 20.9 µM (active) | Potency [15]: 20.9 µM (active) | Potency [2]: 18.7 µM (active) | Potency [3]: 18.7 µM (active) | Potency [5]: 29.6 µM (active) | Potency [6]: 20.9 µM (active) | Potency [12]: 9.35 µM (active) | Potency [17]: 26.4 µM (active) | Potency [7]: 23.5 µM (active) | Potency [18]: 16.6 µM (active) | Potency [13]: 14.8 µM (active)

CC1(C)S[C@H]2[C@H](NC(=O)[C@@H](N)c3ccc(O)cc3)C(=O)N2[C@@H]1C(=O)O
Potency [1]: inactive | Potency [14]: 5.9 µM (active) | Potency [3]: 18.7 µM (active) | Potency [4]: 2.64 µM (active) | Potency [10]: 3.72 µM (active) | Potency [12]: 11.8 µM (active) | Potency [17]: 2.64 µM (active) | Potency [7]: 1.32 µM (active) | Potency [16]: 0.0743 µM (active) | Potency [9]: inactive | Potency [18]: 1.87 µM (active)

Oc1ccc(C2CCN(c3ccnc4ccccc34)CC2)cc1O
Potency [20]: 18.7 µM (active) | Potency [3]: 16.6 µM (active) | Potency [4]: 18.7 µM (active) | Potency [19]: 16.6 µM (active) | Potency [5]: 14.8 µM (active) | Potency [6]: 16.6 µM (active) | viability [11]: 103% | Potency [12]: 3.32 µM (active) | Potency [17]: 6.62 µM (active) | Potency [7]: 0.833 µM (active) | Potency [16]: 14.8 µM (active) | Potency [9]: 16.6 µM (active) | Potency [18]: 13.2 µM (active)

NC(=O)c1ccc2nc(-c3ccc(Oc4ccc(Cl)cc4)cc3)[nH]c2c1
Potency [20]: 0.0235 µM (active) | Potency [3]: inactive | Potency [6]: 6.62 µM (active) | Potency [12]: inactive | Potency [18]: inactive

CCCCCCCCCCCC1=C(O)C(=O)C=C(O)C1=O
Potency [1]: inactive | Potency [4]: 0.469 µM (active) | Potency [10]: 10.5 µM (active) | Potency [5]: 29.6 µM (active) | Potency [17]: 0.372 µM (active) | Potency [16]: 2.64 µM (active)

CC=CC[C@@H](C)C(=O)[C@H]1C(=O)N[C@@H](C(C)C)C(=O)N(C)CC(=O)N(C)[C@@H](CC(C)C)C(=O)N[C@@H](C(C)C)C(=O)N(C)[C@@H](CC(C)C)C(=O)N[C@@H](C)C(=O)N[C@H](C)C(=O)N(C)[C@@H](CC(C)C)C(=O)N(C)[C@@H](CC(C)C)C(=O)N(C)[C@@H](C(C)C)C(=O)N1C
Potency [1]: inactive | Potency [14]: 16.6 µM (active) | Potency [10]: 16.6 µM (active) | Potency [5]: 23.5 µM (active) | Potency [11]: 14.8 µM (active)

COCCOC(=O)C1=C(C)NC2=C(C(=O)CC(c3ccccc3OC)C2)C1c1cccc(O)c1 (stereo unspecified)
Potency [1]: inactive | Potency [14]: 16.6 µM (active) | Potency [3]: 5.9 µM (active) | Potency [4]: 0.001 µM (active) | Potency [10]: 2.64 µM (active) | Potency [5]: 8.33 µM (active) | Potency [11]: 10.5 µM (active) | Potency [12]: 13.2 µM (active) | Potency [17]: 2.64 µM (active) | Potency [7]: 4.18 µM (active) | Potency [9]: 16.6 µM (active)

NC(=O)[C@@H](CCC(F)(F)F)N(Cc1ccc(-c2ncon2)cc1F)S(=O)(=O)c1ccc(Cl)cc1
Potency [1]: inactive | Potency [14]: 16.6 µM (active) | Potency [15]: inactive | Potency [5]: 23.5 µM (active) | Potency [11]: 0.187 µM (active) | Potency [12]: 10.5 µM (active)

O=C(NCc1ccccc1)c1csc(Nc2ccncn2)n1
Potency [1]: 20.9 µM (active) | Potency [14]: 16.6 µM (active) | Potency [15]: 14.8 µM (active) | Potency [2]: 18.7 µM (active) | Potency [3]: 16.6 µM (active) | Potency [4]: 10.5 µM (active) | Potency [10]: 8.33 µM (active) | Potency [6]: 13.2 µM (active) | Potency [11]: 18.7 µM (active) | Potency [12]: 18.7 µM (active) | Potency [17]: 18.7 µM (active) | Potency [7]: 16.6 µM (active) | Potency [16]: 16.6 µM (active) | Potency [8]: 16.6 µM (active) | Potency [9]: 13.2 µM (active) | Potency [18]: 8.33 µM (active) | Potency [13]: 20.9 µM (active)

Cc1ccc(/C=N/NC(=O)c2ccccc2Oc2ccccc2)o1
Potency [1]: inactive | Potency [14]: 18.7 µM (active) | Potency [4]: inactive | Potency [10]: 16.6 µM (active) | Potency [5]: 16.6 µM (active) | Potency [7]: 11.8 µM (active) | Potency [16]: inactive

CS(=O)(=O)N(Cc1ccco1)CC(O)Cn1c2ccccc2c2ccccc21 (stereo unspecified)
Potency [1]: inactive | Potency [3]: 5.9 µM (active) | Potency [4]: inactive | Potency [19]: 16.6 µM (active) | Potency [10]: 13.2 µM (active) | Potency [12]: 18.7 µM (active) | Potency [17]: inactive | Potency [7]: 20.9 µM (active) | Potency [8]: inactive | Potency [9]: 16.6 µM (active) | Potency [13]: inactive
